From paper PMC5540273 (PLoS ONE, 2017)

Tests used:
Settings in all cases: concentration: 1 μM, replicates: in singlicate; n = 1
IRAK4 = tested on: IRAK4
ITK = tested on: ITK
[1] = tested on: JAK1(JH1domain-catalytic)
[2] = tested on: JAK1(JH2domain-pseudokinase)
[3] = tested on: JAK2(JH1domain-catalytic)
[4] = tested on: JAK3(JH1domain-catalytic)
JNK1 = tested on: T1, JNK1
T1 construct: gene MAPK8

JNK2 = tested on: T2, JNK2
T2 construct: gene MAPK9

JNK3 = tested on: T3, JNK3
T3 construct: gene MAPK10

KIT-autoinhibited = tested on: KIT-autoinhibited
KIT = tested on: KIT
LATS1 = tested on: LATS1
LATS2 = tested on: LATS2
LCK = tested on: LCK
LIMK1 = tested on: LIMK1
LIMK2 = tested on: LIMK2
LKB1 = tested on: T4, LKB1
T4 construct: gene STK11

LOK = tested on: T5, LOK
T5 construct: gene STK10

LRRK2 = tested on: LRRK2
LTK = tested on: LTK
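Also: KINOMEscan kinase panel screen.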

Structure (SMILES)	%Inh (IRAK4) [%]	%Inh (ITK) [%]	%Inh [1] [%]	%Inh [2] [%]	%Inh [3] [%]	%Inh [4] [%]	%Inh (JNK1) [%]	%Inh (JNK2) [%]	%Inh (JNK3) [%]	%Inh (KIT-autoinhibited) [%]	%Inh (KIT) [%]	%Inh (LATS1) [%]	%Inh (LATS2) [%]	%Inh (LCK) [%]	%Inh (LIMK1) [%]	%Inh (LIMK2) [%]	%Inh (LKB1) [%]	%Inh (LOK) [%]	%Inh (LRRK2) [%]	%Inh (LTK) [%]
Cc1c(O)cccc1Nc1ccnc2ccc(C(F)(F)F)cc12.Cl [GW466413]	0	0	0	0	6	0	21	4	0	0	17	0	0	73	0	0	0	0	58	28
CS(=O)(=O)c1ccc(-c2nc3n(c2-c2ccncc2)CCC3)cc1 [SKF-105942]	23	7	6	0	0	0	41	16	0	7	0	0	0	8	19	0	0	0	0	0
Cl.NC(=O)c1cccc(Nc2nccc(Nc3ccc(Oc4cccc(Cl)c4)c(Cl)c3)n2)c1 [GW659008]	0	0	15	0	84	0	22	20	10	0	46	0	0	68	43	4	0	15	11	0
Cc1cccc(-c2nc(-c3ccc(S(C)(=O)=O)cc3)sc2-c2ccnc(NCCc3ccccc3)c2)c1	9	0	2	4	8	0	0	0	0	0	98.4	13	0	0	0	4	0	0	0	0
O=C(Nc1ccc2c(c1)OCO2)NC1CCN(c2ccnc(Nc3ccc(F)cc3)n2)C1 (stereo not drawn) [GSK1379724]	21	8	18	0	13	0	33	23	24	0	54	0	0	12	41	0	0	0	28	0
Cc1cccc(-c2nc(Nc3ccncc3)c3ccccc3n2)n1 [GW855857]	0	24	0	74	0	0	0	6	21	0	10	3	0	9	12	5	18	37	0	21
O=C(Nc1ccccc1)Nc1cccc(Oc2ccc3nccn3n2)c1	0	2	16	5	7	0	0	0	0	39	100	0	30	33	0	0	24	18	0	0
COc1cccc(NC(=O)NC2CCN(c3ccnc(Nc4ccc(F)cc4)n3)C2)c1 (stereo not drawn) [GSK1379721]	12	0	7	0	20	0	0	4	0	0	63	0	0	1	0	5	25	0	0	0
COC(=O)c1c(-c2ccccc2)c2cc(OC)ccc2c(=O)n1Cc1ccccc1	10	9	10	0	0	0	66	68	85	6	93.3	31	0	0	0	0	8	9	0	11
COc1cc2nccc(Nc3ccc(NC(=O)c4ccc(C)cc4)c(O)c3)c2cc1OC.Cl [GW440132]	0	20	12	0	0	0	16	29	7	0	38	0	0	83	4	1	2	0	28	0
CC(C)(C)c1ccc(C(=O)Nc2cn3cc(Cl)ccc3n2)cc1	0	0	0	7	1	0	0	0	0	42	74	10	0	26	0	0	4	8	0	0
COc1cccc(-c2cc(-c3c[nH]nc3-c3ccccn3)ccn2)c1 [GW680338]	0	2	7	0	0	0	42	40	50	0	9	64	0	10	0	15	1	10	6	0
CC(C)(C)c1ccc(C(=O)Nc2cn3cc(-c4cccnc4)ccc3n2)cc1	70	24	0	45	6	2	24	0	5	0	91.5	23	10	8	16	20	24	79	0	19
COc1cc2ncn(-c3cc(OCC4CCCO4)c(C(N)=O)s3)c2cc1OC (stereo not drawn) [GSK204607]	0	5	0	0	1	0	0	17	7	0	16	0	10	7	0	16	0	96.9	0	11
COc1ccc2nc(-c3cccc(C)n3)nc(Nc3ccncc3)c2c1 [GSK204919]	0	13	0	80	10	0	0	60	36	0	26	0	0	4	20	3	0	0	0	0
